According to the supplement of paper PMC8728848:
Only a selection was taken, and the strongest signals are over-represented in it overall.

What was measured:
Assay in all cases: glycan array binding signal (z-score within array); higher = stronger binding
Settings in all cases: glycan notation: IUPAC condensed, linker removed
[1] = target: Fuc(a1-2)Gal(b1-3)GlcNAc(b1-2)Man(a1-3)[Fuc(a1-2)Gal(b1-3)GlcNAc(b1-2)Man(a1-6)]Man(b1-4)GlcNAc(b1-4)[Fuc(a1-6)]GlcNAc
In short: (§1)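 The binding signal is a Z-score computed within each array. Data were drawn from 3228 arrays in the Consortium for Functional Glycomics database, restricted to those with a known protein sequence. Scores were averaged over arrays of the same protein sequence at different concentrations or buffers, and over linkers, and negative values can be taken as non-binding.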

[2] = target: Fuc(a1-2)Gal(b1-3)GlcNAc(b1-3)[Gal(b1-4)GlcNAc(b1-6)]Gal(b1-4)Glc
In short: as §1

[3] = target: Fuc(a1-2)Gal(b1-4)GlcNAc(b1-3)GalNAc
In short: as §1

[4] = target: Fuc(a1-2)Gal(b1-4)[Fuc(a1-3)]GlcNAc(b1-2)[Fuc(a1-2)Gal(b1-4)[Fuc(a1-3)]GlcNAc(b1-4)]Man(a1-3)[Fuc(a1-2)Gal(b1-4)[Fuc(a1-3)]GlcNAc(b1-2)Man(a1-6)]Man(b1-4)GlcNAc(b1-4)GlcNAc
In short: as §1

[5] = target: Fuc(a1-2)[GalNAc(a1-3)]Gal(b1-4)Glc
In short: as §1

[6] = target: Fuc(a1-2)[GalNAc(a1-3)]Gal(b1-4)[Fuc(a1-3)]GlcNAc(b1-3)GalNAc
In short: as §1

[7] = target: Fuc(a1-3)[Gal(b1-4)]GlcNAc(b1-3)GalNAc
In short: as §1

[8] = target: Gal(b1-3)GlcNAc(b1-3)Gal(b1-4)GlcNAc(b1-6)[Gal(b1-3)GlcNAc(b1-3)]Gal(b1-4)Glc
In short: as §1

[9] = target: Gal(b1-4)GlcNAc(b1-6)Gal(b1-4)GlcNAc
In short: as §1

GalNAc(b1-3)Gal = target: GalNAc(b1-3)Gal
In short: as §1

GalNAc(b1-4)Gal(b1-4)Glc = target: GalNAc(b1-4)Gal(b1-4)Glc
In short: as §1

GalNAc(b1-6)GalNAc = target: GalNAc(b1-6)GalNAc
In short: as §1

[10] = target: GlcNAc(a1-4)Gal(b1-4)GlcNAc(b1-3)Gal(b1-4)[Fuc(a1-3)]GlcNAc(b1-3)Gal(b1-4)[Fuc(a1-3)]GlcNAc
In short: as §1

[11] = target: GlcNAc(b1-3)Gal(b1-3)GalNAc
In short: as §1

GlcNAc(b1-3)GalNAc = target: GlcNAc(b1-3)GalNAc
In short: as §1

Kdn(a2-3)Gal(b1-4)Glc = target: Kdn(a2-3)Gal(b1-4)Glc
In short: as §1

Kdn(a2-6)Gal(b1-4)GlcNAc = target: Kdn(a2-6)Gal(b1-4)GlcNAc
In short: as §1

[12] = target: Man(a1-2)Man(a1-2)Man(a1-6)[Man(a1-3)]Man
In short: as §1

[13] = target: Man(a1-2)Man(a1-3)[Man(a1-2)Man(a1-6)]Man(a1-6)[Man(a1-2)Man(a1-2)Man(a1-3)]Man
In short: as §1

[14] = target: Man(a1-2)Man(a1-3)[Man(a1-2)Man(a1-6)]Man(a1-6)[Man(a1-2)Man(a1-2)Man(a1-3)]Man(b1-4)GlcNAc(b1-4)GlcNAc
In short: as §1

[15] = target: Man(a1-2)Man(a1-6)[Man(a1-3)]Man(a1-6)[Man(a1-2)Man(a1-2)Man(a1-3)]Man
In short: as §1

[16] = target: Man(a1-2)Man(a1-6)[Man(a1-3)]Man(a1-6)[Man(a1-2)Man(a1-2)Man(a1-3)]Man(b1-4)GlcNAc(b1-4)GlcNAc
In short: as §1

Man(a1-3)[Man(a1-6)]Man = target: Man(a1-3)[Man(a1-6)]Man
In short: as §1

[17] = target: Man(a1-3)[Man(a1-6)]Man(a1-6)[Man(a1-2)Man(a1-3)]Man(b1-4)GlcNAc(b1-4)GlcNAc
In short: as §1

[18] = target: Man(a1-3)[Man(a1-6)]Man(a1-6)[Man(a1-3)]Man
In short: as §1

[19] = target: Man(a1-3)[Man(a1-6)]Man(a1-6)[Man(a1-3)]Man(b1-4)GlcNAc(b1-4)GlcNAc
In short: as §1

[20] = target: Neu5Ac(a2-3)Gal(b1-3)GalNAc(b1-3)Gal(a1-4)Gal(b1-4)Glc
In short: as §1

[21] = target: Neu5Ac(a2-3)Gal(b1-3)GlcNAc
In short: as §1

[22] = target: Neu5Ac(a2-3)Gal(b1-4)GlcNAc(b1-2)Man(a1-3)[GlcNAc(b1-2)Man(b1-4)GlcNAc(b1-2)Man(a1-6)]Man(b1-4)GlcNAc(b1-4)GlcNAc
In short: as §1

[23] = target: Neu5Ac(a2-3)Gal(b1-4)GlcNAc(b1-6)[Neu5Ac(a2-3)Gal(b1-3)]GalNAc
In short: as §1

B1: RS2L (Ralstonia solanacearum), B5RXL5_RALSO (protein)
chain: MAQQGVFTLPANTSFGVTAFANAANTQTIQVLVDNVVKATFTGSGTSDKLLGSQVLNSGSGAIKIQVSVNGKPSDLVSNQTILANKLNFAMVGSEDGTDNDYNDGIAVLNWPLG
glycan array binding signal (z-score) [1]: 0.443 | glycan array binding signal (z-score) [2]: -0.211 | glycan array binding signal (z-score) [3]: -0.205 | glycan array binding signal (z-score) [4]: -0.175 | glycan array binding signal (z-score) [5]: -0.244 | glycan array binding signal (z-score) [6]: -0.233 | glycan array binding signal (z-score) [7]: -0.24 | glycan array binding signal (z-score) [8]: -0.246 | glycan array binding signal (z-score) [9]: -0.255 | glycan array binding signal (z-score) (GalNAc(b1-3)Gal): -0.243 | glycan array binding signal (z-score) (GalNAc(b1-4)Gal(b1-4)Glc): -0.247 | glycan array binding signal (z-score) (GalNAc(b1-6)GalNAc): -0.243 | glycan array binding signal (z-score) [10]: -0.12 | glycan array binding signal (z-score) [11]: -0.245 | glycan array binding signal (z-score) (GlcNAc(b1-3)GalNAc): -0.249 | glycan array binding signal (z-score) (Kdn(a2-3)Gal(b1-4)Glc): -0.242 | glycan array binding signal (z-score) (Kdn(a2-6)Gal(b1-4)GlcNAc): -0.251 | glycan array binding signal (z-score) [12]: 6.32 | glycan array binding signal (z-score) [13]: 6.92 | glycan array binding signal (z-score) [14]: 3.42 | glycan array binding signal (z-score) [15]: 5.7 | glycan array binding signal (z-score) [16]: 5.97 | glycan array binding signal (z-score) (Man(a1-3)[Man(a1-6)]Man): 7.32 | glycan array binding signal (z-score) [17]: 6.99 | glycan array binding signal (z-score) [18]: 5.11 | glycan array binding signal (z-score) [19]: 5.42 | glycan array binding signal (z-score) [20]: -0.25 | glycan array binding signal (z-score) [21]: -0.247 | glycan array binding signal (z-score) [22]: -0.245 | glycan array binding signal (z-score) [23]: -0.254
